# Experimental data taken from PubChem BioAssay AID602399 (Sanford-Burnham Center for Chemical Genomics, 2012).
# Among all 360,000 compounds or so, about 2,800 (0.78%) were called active. The list comes from a sample in which actives are over-represented; it also holds similar structures and randomly drawn compounds. Values without a mark were called inactive. Cut-off read from the data, not from the text of the source: active = inhibition above about 26%; inactive = the rest.
# System: Nicotinate-nucleotide adenylyltransferase NadD (Staphylococcus aureus N315)
# Assay: inhibitors of S. aureus NadD, primary screen, biochemical, colorimetric, uHTS (AID 602399)
# Settings: purified NadD enzyme, colorimetric absorbance read-out; at 20 µM; stronger effect = higher value
row,Structure (SMILES),inhibition
1,S=c1[nH]nc(-c2cc(-c3ccccc3)n[nH]2)n1/N=C/c1c2ccccc2cc2ccccc12,49.4% (active)
2,O=C1c2cccc(OCC(=O)N3N=C(c4cccs4)CC3c3ccc(F)cc3)c2CCN1Cc1ccccc1 (stereo unspecified),26.5%
3,Brc1cnc(N2CCCC2)nc1N1CCCCC1,-5%
4,Cc1cc(-c2n[nH]c(=S)n2/N=C/C(Br)=C/c2ccccc2)n[nH]1,17.3%
5,O=[N+]([O-])c1ccccc1/C=N/n1c(COc2ccccc2)n[nH]c1=S,4.33%
6,CCOCCCNC(=O)Cc1cc(=O)[nH]c(=O)[nH]1,4.88%
7,CCOC(=O)C1=CCC(c2ccc(F)cc2)N(S(=O)(=O)c2ccc(C)cc2)C1 (stereo unspecified),-6.49%
8,COC(C(=O)Nc1ccc(S(=O)(=O)Nc2ccc(C)c(C)c2)cc1)c1ccccc1 (stereo unspecified),-2.66%
9,Cc1ccc(N2C(=O)C3N=NN(CC(=O)N4N=C(c5cccc6ccccc56)CC4c4ccccc4)C3C2=O)cc1 (stereo unspecified),45.4% (active)
10,CCn1c(SCC(=O)Nc2ccc(S(=O)(=O)Nc3onc(C)c3C)cc2)nnc1-c1ccccc1,7.88%
11,CC(Oc1cccc(Cl)c1)C(=O)NC1CC(C)(C)NC(C)(C)C1 (stereo unspecified),-1.75%
12,CC(C)(C)c1ccc(Cn2nnc3c(=O)[nH]c(C4CCCN(C(=O)c5ccco5)C4)nc32)cc1 (stereo unspecified),4.55%
13,CCOC(=O)C1=C(C)Nc2sc(C(=O)c3ccc(Br)cc3)c(N)c2C1c1ccc(C(=O)OC)cc1 (stereo unspecified),33.6% (active)
14,COc1cccc(N(CC(=O)NC2CCCCCC2)S(=O)(=O)c2ccccc2)c1,-2.69%
15,CCNc1nc(SCCOc2ccccc2)nc(N(C)C)n1,-6.51%
16,CC(C)(C)C(=O)Nc1ccc(C(=O)N/N=C/c2ccccc2OC(=O)c2ccc(Cl)cc2Cl)cc1,38.5% (active)
17,COC(=O)c1ccc(C2NC(=O)NC(C)=C2C(=O)N(C)C)cc1 (stereo unspecified),-2.37%
18,Cc1ccc(C2CC(c3cccc(Br)c3)n3nc(N)nc3N2)cc1 (stereo unspecified),7.54%
19,Cc1ccc(Cn2c(C)nc3c(c2=O)c2nc4ccccc4nc2n3Cc2ccco2)cc1,49% (active)
20,Cc1ccc(C2=NN(C(=O)CSc3nc(N)cc(N)n3)C(c3ccco3)C2)cc1 (stereo unspecified),4.52%
21,COc1ccc(S(=O)(=O)NCc2cccnc2)cc1NC(=O)c1ccc(C)cc1,-1.72%
22,O=C(CSc1ccccc1)Nc1cc(Cl)ccc1Oc1ccccc1,6.26%

row,Structure (SMILES),inhibition
1,COc1ccc(Cl)cc1-n1c(=S)sc2c(=O)n(-c3ccc(F)cc3)c(SCC(=O)O)nc21,-1.15%
2,O=C(NC(Nc1nc2ccc([N+](=O)[O-])cc2s1)(C(F)(F)F)C(F)(F)F)c1ccccc1,-2.21%
3,O=C(NCc1cccnc1)c1cnc2ccccc2n1,1.99%
4,Cc1cc(Cl)ccc1NNC(=O)c1snnc1C,1.86%
5,COc1cccc(CN(C)C(=O)CC[C@H]2O[C@@H](n3cnc4c(NC(=O)c5ccccc5)ncnc43)[C@H](O)[C@@H]2O)c1,-1.41%
6,Cc1ccc(C(=O)COC(=O)CCN2C(=O)C3C4CCC(C4)C3C2=O)cc1C (stereo unspecified),4.2%
7,O=C(CCc1ccccc1)Nc1ccc(NC(=O)C2CCCCC2)nc1,-0.446%
8,COc1ccc(CC(=O)Nc2sc(Cc3ccccc3)c(C)c2C(N)=O)cc1,-6.77%
9,CC(C)c1ccc2c(c1)c(SC(C)(C)C)c(CC(C)(C)C(=O)O)n2Cc1ccc(Cl)cc1,31.8% (active)
10,O=C(NCCc1cccc(F)c1)C1CC(O)CN1C(=O)Nc1ccccc1 (stereo unspecified),0.207%
11,Cn1c2c(c(=O)n(C)c1=O)[C@@H]1c3c(ccc4ccccc34)OC[C@@H]1CO2,1.89%
12,C=C1c2cccc(OC)c2O[C@H](C(=O)OCC)[C@@H]1CCCCCC,52.4% (active)
13,Cc1cc(O)c(C(=O)/C=C/c2c(F)c(F)c(F)c(F)c2F)c(=O)o1,30% (active)
14,CCCCCOc1ccc(/C=C/C(=O)NCCc2nc3ccccc3[nH]2)cc1OC,0.224%
15,CC1=C(C)CC2C(=O)N(c3cccc4ccccc34)C(=O)C2C1 (stereo unspecified),-0.224%
16,NC(=O)c1ccc(NC(=O)COC(=O)c2c3c(nc4ccccc24)/C(=C\c2ccc4c(c2)OCO4)CCC3)cc1,55.2% (active)
17,COC(=O)[C@@]1(Cc2ccc(OC)cc2)[C@H]2c3cc(C(=O)N4CCCC4)n(Cc4ccc(OC(F)(F)F)cc4)c3C[C@H]2CN1C(=O)c1ccccc1,15.7%
18,COc1ccc(N2CCN(C(=O)CNC(=O)c3ccc(C(C)(C)C)cc3)CC2)cc1,-1.98%
19,O=C(c1cccc(F)c1)N1CCN(c2ccc([N+](=O)[O-])c(N3CCCCC3)c2)CC1,-9.3%
20,CCc1[nH]nc(C(=O)N2CCCC(CO)(Cc3ccc(F)cc3F)C2)c1C (stereo unspecified),1.03%
21,CN(C)c1ccc(-n2cccc2/C=C2/SC(=Nc3ccc(F)cc3)NC2=O)cc1,24.9% (active)
22,Cc1nn(C)c(C)c1Sc1ccccc1N,-4.87%

row,Structure (SMILES),inhibition
1,O=C(COC(=O)C1CCCCC1)Nc1ccc([N+](=O)[O-])cc1,-1.2%
2,Cc1ccc(Cc2cnc(NC(=O)/C(C#N)=C/c3ccc(-c4cccc([N+](=O)[O-])c4)o3)s2)cc1,51.2% (active)
3,O=C(COc1ccc([N+](=O)[O-])cc1)Nc1ccc(N2CCCC2)cc1,42.4% (active)
4,CC1CCN(C(=S)NC2CC3CCC2C3)CC1 (stereo unspecified),1.51%
5,O=C(CSc1nc2ccccc2c(=O)[nH]1)Nc1nc(-c2ccc(Br)cc2)cs1,42.3% (active)
6,CCCn1nnnc1NC(=O)COc1ccc(Cl)cc1C,8.48%
7,C=CCOc1cccc(C2C(C(=O)c3ccc(C)o3)=C(O)C(=O)N2CCN2CCOCC2)c1 (stereo unspecified),6.48%
8,CC(=O)Nc1cc(-c2ccc(N3CCN(C)CC3)cc2)cn2c(-c3ccc(F)cc3)cnc12,0.533%
9,CC(C)C[C@@H](CO)N1CCN(Cc2ccc(O)cc2)CCC1=O,4.79%
10,Cc1ccc(Cc2nnc(SCC(=O)Nc3ccccc3C)[nH]c2=O)cc1,2.18%
11,Cc1ccc(C(=O)NNC(=O)CSc2nnc3ccccn23)cc1,-1.33%
12,O=C(CCc1ccccc1Cl)Nc1ccc(S(=O)(=O)Nc2nccs2)cc1,-3.71%
13,CN(C)c1ccnc(Oc2ccc(F)cc2)c1C#N,0.732%
14,O=C1/C(=C/c2coc3ccc(O)cc3c2=O)SC(=S)N1c1ccccc1,44.8% (active)
15,CC12CN(Cc3ccccc3)CC(C)(CN(Cc3ccccc3)C1)C2=NO,-2.69%
16,CC(C)Oc1ccc(CCc2nnc(SCC(=O)O)n2-c2ccccc2)cc1,-4.23%
17,Cc1nn(-c2ccc(F)cc2)c(Cl)c1/C=C(/CCC(=O)O)c1nc2ccccc2s1,6.39%
18,Cc1ccc(NC(=O)COc2ccc(-n3ccnc3)cc2)cc1Cl,-3.03%
19,COC(=O)c1ccc(COc2ccc(/C=C/C(=O)c3ccc(OC)c(CSCC(=O)O)c3)cc2OC)cc1,20.9%
20,COc1ccc2[nH]c(=O)c(CN(Cc3nnnn3CCc3ccccc3)CC3CCCO3)cc2c1 (stereo unspecified),14.2%
21,CN(CC(=O)NCc1ccc2c(c1)OCO2)CC(=O)Nc1ccc(F)c(F)c1F,-3.42%
22,Cc1cc(C)nc(Nc2n[nH]c(-c3ccccc3N)n2)n1,-2.89%

row,Structure (SMILES),inhibition
1,CC(=O)NS(=O)(=O)c1ccc(N/C(N)=N/c2nc(C)cc(C)n2)cc1,4.03%
2,CC(NC(=S)Nc1ccc(S(N)(=O)=O)cc1)c1ccc2c(c1)OCO2 (stereo unspecified),-0.72%
3,COC(=O)[C@]12CCCCC=C1N(Cc1ccc(Cl)cc1Cl)C(=O)[C@H](CC(=O)NCc1cccc3ccccc13)C2,16.3%
4,COc1ccc(/C=C(\C#N)C(=O)NCCCn2ccnc2)cc1,-0.938%
5,CN(Cc1nc2ccc(F)cc2[nH]1)Cc1nc(CC2CC2)no1,-3.27%
6,COc1cccc(C(=O)NC(=O)Nc2nc(C)cc(C(F)(F)F)n2)c1,1.69%
7,COc1ccccc1OCCOc1ccc(/C=C2\C(=N)N3N=C(C)SC3=NC2=O)cc1,29% (active)
8,COc1ccccc1N1CCN(c2nc(C)cc(=O)[nH]2)CC1,0.434%
9,COc1ccc(Cl)cc1C(=O)NNC(=S)NC1CCCC1,2.3%
10,CC1=CC(=O)C=CC1(C)C(Cl)(Cl)Cl (stereo unspecified),4.28%
11,CCn1cc(C(=O)NC2CCCCCC2)c(=O)c2cc(S(=O)(=O)N3CCCCC3)ccc21,-1.8%
12,CC(NC(=O)C(=O)N/N=C/c1ccc(Cl)cc1)c1ccccc1 (stereo unspecified),-0.376%
13,CC(=O)c1cccc(OCc2cc(C(=O)NC(C)Cc3cccnc3)no2)c1 (stereo unspecified),-5.35%
14,CS(=O)(=O)c1ccc2c(c1)SC1=NC(=O)/C(=C/c3ccco3)C(=N)N12,35% (active)
15,CCOC(=O)c1ccccc1N1C(=O)C2Sc3[nH]c(=O)sc3C(/C=C/c3ccccc3)C2C1=O (stereo unspecified),42.2% (active)
16,CCOC(=O)[C@]12CCCC=C1N(Cc1ccc(Cl)cc1Cl)C(=O)[C@H](CC(=O)N1CCCCC1)C2,-1.55%
17,Cc1ccc2nc(SCC(=O)N3CC(C)OC(C)C3)nc(=O)n2c1 (stereo unspecified),-2.71%
18,CC(CCN1CCN=C1N(C)C)c1ccccc1 (stereo unspecified),-0.906%
19,Cc1ccc(Cn2nnc3c(=O)[nH]c(C4CCN(S(=O)(=O)/C=C/c5ccccc5)CC4)nc32)cc1,31.1% (active)
20,C[C@@H]1CN([C@H](C)CO)C(=O)CCCn2nncc2CO[C@@H]1CN(C)S(=O)(=O)c1cccc(C#N)c1,4.94%
